Hits are enriched below; roughly 3% of the tested compounds scored in any of these assays.
TRb SRC2 PPI: inhibitors of human thyroid hormone receptor beta-SRC2 interaction; hit rate 0.065% among 280,000; AID 1469; Potency, µM (doses to about 106 µM), inactives show at the highest dose activity change, negative = inhibition, usual class: inhibitors; TRbeta-SRC2 peptide binding, fluorescence polarization; receptor liganded with 1 µM T3; P10828;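 note: plate controls were bound peptide for no effect and peptide without receptor for full effect; nearly all actives have a fitted effect of over 50% in size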
Target sequence (P10828 whole entry, looked up): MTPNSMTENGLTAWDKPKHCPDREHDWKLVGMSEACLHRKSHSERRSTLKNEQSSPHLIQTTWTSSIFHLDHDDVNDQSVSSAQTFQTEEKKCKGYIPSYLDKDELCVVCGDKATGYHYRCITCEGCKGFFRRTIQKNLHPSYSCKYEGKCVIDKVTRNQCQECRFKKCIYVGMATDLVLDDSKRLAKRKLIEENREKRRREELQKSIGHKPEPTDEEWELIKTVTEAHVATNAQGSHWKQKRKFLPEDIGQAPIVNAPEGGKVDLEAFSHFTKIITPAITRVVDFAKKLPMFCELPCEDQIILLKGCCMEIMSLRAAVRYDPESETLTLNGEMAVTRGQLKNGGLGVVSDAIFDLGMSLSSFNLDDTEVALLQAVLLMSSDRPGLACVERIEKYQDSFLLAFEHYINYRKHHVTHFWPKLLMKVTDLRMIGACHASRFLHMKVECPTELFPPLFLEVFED
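Quantitative HTS by FP: 0.6 uM TRb LBD, 20 nM labeled SRC2 20-mer, 1 uM T3, 5% DMSO; 5 hr ambient incubation; % activity per concentration and potencies from concentration series.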
Tau FP inhib: blocks human tau fibril formation measured by polarization; K18 P301L tau heparin fibrillization, Alexa594 FP, 6 h; hit rate 0.39% among 280,000; Potency, µM (top dose mostly 57.7 µM), inactives show at the top dose activity, negative = inhibition, actives largely listed as inhibitors; note: nearly all actives have a fitted effect of over 55% in size
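Steps: dispense K18 P301L tau (15 uM plus 0.24 uM Alexa 594 tracer, final) in pH 7 sodium acetate; add compound; add heparin (20 uM final); incubate 6 hr, 37 C; add ThT (30 uM final); after 1 hr ambient, read FP.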
Tau fluor counter: counter-screen for tau fibril formation inhibitors. hit rate 0.93% among 280,000. Potency, µM (titrated, usually from 57.7 µM), for inactives: at the top dose activity change, negative = decrease. AID 1463. tau K18 P301L Alexa594 fluorescence, heparin fibrillization; note: nearly all actives have a fitted effect of over 55% in size
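Human tau K18 P301L (15 uM unlabeled, 0.24 uM Alexa 594-labeled) in 100 mM sodium acetate pH 7 with 20 uM heparin, 6 hr at 37 C. ThT 30 uM added, 1 hr ambient; Alexa 594 FP and total fluorescence read at 555/632 nm.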
Tau fibril ThT: blocks human tau fibril formation measured by thioflavin T. recombinant tau K18 P301L (four-repeat tau fragment), heparin-induced fibrillization, ThT fluorescence. Potency, µM (top dose mostly 57.4 µM), for the others: top-dose activity, negative = inhibition, usual class: inhibitors. hit rate 2.1% among 270,000. AID 1460; note: nearly all actives have a fitted effect of over 55% in size
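Heparin-induced (20 uM) aggregation of recombinant human K18 P301L tau, 15 uM unlabeled with 0.24 uM labeled, pH 7 acetate buffer, 6 hr at 37 C with compound. Fibrils quantified by 30 uM ThT fluorescence after 1 hr ambient incubation.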
TexasRed fluor: Texas Red fluorescence interference in TRb-SRC2 counter-screen; TRb/SRC2 Texas Red total fluorescence interference; Potency, µM (titrated, usually from 106 µM), inactives show at the highest dose fluorescence change, negative = quenching; hit rate 0.29% among 280,000; AID 1479; active = well fitted curve in either direction with a large enough effect; inconclusive = small, poorly fitted or top-dose-only effect
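Human TRb ligand-binding domain at 0.6 uM with 20 nM Texas Red SRC2 peptide in Tris buffer containing 1 uM T3 and 5% DMSO, incubated with compound 5 h at ambient temperature. Total fluorescence (555/632 nm) calculated as parallel + 2 × perpendicular.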
An asterisk follows results filed as active; ? = inconclusive; . = no result given; [ ] = dose if it differs, or a comment. Unless noted, calls come from the whole dose curve; as a rule, active = well fitted curve in the direction sought with a large enough effect; inconclusive = small, poorly fitted or top-dose-only effect, or another doubt; inactive = no such curve, though single readings can be large; an effect the other way counts as inactive or inconclusive. Unless noted, % is set by controls: 0 for no effect and ±100 for the full control effect; potency is the fitted concentration of half-maximal effect.

SMILES	TRb SRC2 PPI	Tau FP inhib	Tau fluor counter	Tau fibril ThT	TexasRed fluor
O=C(CSc1nc2ccccc2[nH]1)N=Nc1c(O)[nH]c2ccccc12	-17%	-13%	?	14µM*	-3%
O=C(Nc1nnc(COc2ccc(Cl)cc2)s1)c1ccco1	5%[53 µM]	?	-24%	32µM*	-2%[53 µM]
Cc1cc(I)ccc1Nc1c(C(=O)NOCC2CC2)cc(F)c(F)c1F	13%	.	.	.	-15%
C=C(C)C(=O)OCC1CN2C(CCC(C)C2c2ccc(Br)cc2)C(=O)O1 (stereo not given)	4%[11.2 µM]	6%[11.6 µM]	-6%[11.6 µM]	-6%[11.5 µM]	0%[11.2 µM]
CSc1cccc(Nc2cc(C(=O)NCCc3ccc(Cl)cc3)c3ccccc3n2)c1	1%	?	3.5µM*[quencher]	-11%	1%
CCc1cc(-c2[nH]ncc2-c2ccc3c(c2)OCO3)c(O)cc1O	3%	?	14µM*[quencher]	?	-2%
COc1ccc2oc(-c3ccc(NC(=O)c4ccc(Cl)cc4Cl)cc3)nc2c1	-3%	-8%	0%	?	5%
COc1cccc2nc(-c3cccs3)nc(NN3C(=O)C=C(C)C3=O)c12	5%	.	.	.	-3%
CCCCCCCCCCCCCCCCn1cc[n+](Cc2ccccc2)c1C	-1%	.	.	.	3%
Cc1ccc(Cl)cc1N1CCN(S(=O)(=O)c2ccc3c(c2)CC(C)N3C(=O)C2CCC2)CC1 (stereo not given)	-13%	-9%	7%	8%	16µM*[quencher]
O=[N+]([O-])c1ccc(N2CCOCC2)nc1	12%	3%	4%	-14%	-1%
O=C(NN=C1CCN(Cc2ccccc2)CC1)c1cc2ccccc2cc1O	16%	1%	?	13µM*	?
COc1cc(N=Nc2cccc(S(N)(=O)=O)c2)c2ccccc2c1N	2%	?	10µM*[quencher]	1.6µM*	-18%
O=C1C2=C(Nc3ccccc3SC2c2c(F)cccc2Cl)c2ccccc21 (stereo not given)	-7%	?	?	?	0%
O=C(N/N=C/c1ccc(-c2ccccc2[N+](=O)[O-])o1)c1cncc(Br)c1	-6%	?	?	7.9µM*	-2%
COc1cccc(NC(=O)CCC(=O)N2Cc3ccccc3Oc3ncccc32)c1	9%	0%	-7%	1%	1%
CCSC(=O)N(CC(C)C)CC(C)C	3%[201 µM]	.	.	.	-5%[201 µM]
Cc1ccc(NS(=O)(=O)c2ccc(N3CCN(c4ccc(O)cc4)CC3)c([N+](=O)[O-])c2)c(C)c1	3%	8%	11µM*[quencher]	14µM*	0%
CNC(=S)N(CCc1c(C)[nH]c2ccccc12)Cc1ccco1	-7%	7%	-29%	-11%	-2%
COc1ccc(-c2cc3nc(C)c(CCC(=O)NC(C)c4ccccc4)c(C)n3n2)c(OC)c1 (stereo not given)	0%	?	-14%	?	-8%
CC1=NN(c2cccc(C(=O)O)c2)C(=O)/C1=C\C=C\c1ccco1	8%	?	?	14µM*	1%
O=C(NCC(c1cccnc1)N1CCc2ccccc21)C(=O)Nc1ccccc1F (stereo not given)	-16%	6%	?	-9%	0.32µM*[quencher]
O=C(/C=C/c1cccc([N+](=O)[O-])c1)NC(=S)Nc1cccc(NC(=O)c2ccccc2Cl)c1	-5%	-2%	?	?	-3%
CCOC(=O)C1=C(CSc2nc3c(cc2C#N)CN(C)CC3)OC(N)=C(C#N)C1c1ccccc1 (stereo not given)	-9%	-15%	?	28µM*	-3%
CCN1/C(=C/c2cc[n+](C)cc2)C=Cc2cc(C)ccc21	2%	-5%	11%	8.9µM*	-4%
Cn1ccnc1Sc1cc(NCCCO)c([N+](=O)[O-])c2nonc12	0%	-13%	?	4.5µM*	-1%
CCSc1nc2sc3c(c2c(=O)n1-c1ccc(C)c(Cl)c1)CCN(C(C)=O)C3	-6%	-8%	-11%	?	-2%
O=C(NCCNC(=O)c1cc(OCC(F)(F)F)ccc1OCC(F)(F)F)Nc1ccc(OC(F)(F)F)cc1	2%	3.5µM*	-26%	10%	-1%
